# ARNT-TACC3 inh = ARNT/TACC3 interaction disruption | Q9Y6A5 | AlphaScreen His-ARNT PAS-B/GST-TACC3 binding, luminescence; TACC3 fragment carries E629A point mutation | inhibition, % at 9.99 µM | 390,000 tested, 0.66% active | AID 623870;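 active = mean inhibition of replicates at least 50% and at least half of replicates each reaching 50%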;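 also: 0% = complete ARNT plus TACC3 wells and 100% = ARNT alone without TACC3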
# PglD inh = PglD (C. jejuni) enzyme inhibition; 360,000 tested, 0.098% active; purified PglD enzyme, DTNB colorimetric CoA detection; inhibition, % at 12.5 µM; in the data active = inhibition above about 16%, passing the limit was not always enough
# ALR inh = human ALR oxidase inhibition via reduced H2O2; inhibition, % (test concentration not listed); P55789; purified ALR, DTT oxidation, H2O2 HRP-luminol luminescence; 290,000 tested, 3.8% active;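 active = mean replicate inhibition above about 79%, with every replicate also reaching it, limit read from the data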
# ERp5 block = inhibitors of human ERp5 | Q15084 | AID 651711 | inhibition, % at 9.99 µM | 350,000 tested, 0.05% active | ERp5 insulin aggregation, absorbance 650 nm, 90 min;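 active = mean replicate inhibition above about 25%, with every replicate also reaching it, limit read from the data, passing the limit was not always enough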
# Target sequence (Q15084 whole entry, looked up): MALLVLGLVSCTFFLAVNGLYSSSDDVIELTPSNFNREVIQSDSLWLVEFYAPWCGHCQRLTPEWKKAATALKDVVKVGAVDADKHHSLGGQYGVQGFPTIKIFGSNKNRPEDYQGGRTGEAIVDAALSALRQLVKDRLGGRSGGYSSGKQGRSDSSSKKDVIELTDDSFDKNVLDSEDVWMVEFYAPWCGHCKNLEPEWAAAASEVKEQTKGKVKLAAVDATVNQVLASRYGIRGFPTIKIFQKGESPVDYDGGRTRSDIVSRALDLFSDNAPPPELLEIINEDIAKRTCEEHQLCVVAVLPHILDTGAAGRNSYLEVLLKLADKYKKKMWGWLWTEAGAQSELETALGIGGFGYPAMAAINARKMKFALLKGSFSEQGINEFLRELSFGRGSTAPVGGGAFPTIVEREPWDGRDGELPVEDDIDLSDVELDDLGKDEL
# PDI turbidity = inhibitors of human protein disulfide isomerase; 350,000 tested, 0.052% active; inhibition, % at 10 µM; PDI insulin aggregation turbidity, A650, 90 min; AID 588391;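 active = mean inhibition across replicates of 30% or more, whatever share of single replicates reach that level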
# NRP1-CendR mod = NRP-1/CendR interaction modulation; FAM-RPARPAR peptide binding to NRP-1, fluorescence polarization; 360,000 tested, 0.85% active; inhibition, % at 25 µM; O14786;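 active = inhibition or corrected inhibition above about 18%, plus a signal ratio from 0.5 to 1.5, limit read from the data, passing the limit was not always enough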
# The depositor's hits bear a star; . = no result given; + = active, no number. The full list was thinned out, with hits kept by preference.
SMILES,ARNT-TACC3 inh,PglD inh,ALR inh,ERp5 block,PDI turbidity,NRP1-CendR mod
CC(=O)N1CC2(C1)[C@@H](c1ccc(-c3ccccc3C)cc1)[C@@H](CO)N2C(C)=O,.,.,.,-2,.,.
CC(C)[C@@H](C)NC(=O)N(C)C[C@H]1OCc2ccccc2-c2ccccc2C(=O)N([C@H](C)CO)C[C@@H]1C,11,1,.,8,.,.
C[C@@H]1CN([C@H](C)CO)C(=O)c2cccc(NS(=O)(=O)c3ccc(Cl)cc3)c2O[C@@H]1CN(C)Cc1ccc2c(c1)OCO2,-29,-7,.,-1,.,.
CCN(CC)S(=O)(=O)c1ccc(OC)c(NC(=O)c2cccs2)c1,-6,7,-4,-1,6,25*
COC(=O)CN1C(=O)C(O)(CC(=O)c2ccc(C)o2)c2ccccc21 (stereo unspecified),-11,.,-1,.,-8,32*
O=C(CN1CCN(Cc2ccccc2)C1=O)NCc1ccc(Cl)cc1,-7,-11,5,.,1,7
CCn1c(-c2cc(-c3cccc(OC)c3)nc3ccccc23)n[nH]c1=S,7,5,63,-1,-6,-9
N#CCSCC(=O)Nc1ccc(Cl)cc1,1,9,99*,.,2,8
CCN(CCCNC(=O)c1[nH]c(C)c(C(C)=O)c1C)c1cccc(C)c1,0,8,99*,.,-1,-2
Cc1ccc(SCC(=O)NC2CC3CCC(C2)N3C)cc1 (stereo unspecified),-8,.,.,4,-5,-1
C[C@@H]1CCCCO[C@@H](CN(C)C(=O)Nc2ccc3c(c2)OCO3)[C@H](C)CN([C@@H](C)CO)C(=O)c2cc(NC(=O)Nc3ccc4c(c3)OCO4)ccc2O1,-10,-3,.,2,.,.
CCOC(=O)N1CCN(C(=O)C2CCN(S(=O)(=O)c3ccc(OC)cc3)CC2)CC1,-2,.,-1,2,-2,15
COc1ccc(CN2CC3(CN(C(=O)Cc4ccncc4)C3)c3c([nH]c4cc(OC)ccc34)[C@H]2CO)cc1,.,.,.,-2,.,.
Cc1n[nH]c(=O)n1-c1ccc(C(C)(C)C)cc1,-17,.,-2,-5,-11,21*
Cc1ccc(-n2c(-c3nn(C)c(C)c3Cl)n[nH]c2=S)cc1,.,-2,86*,.,0,20*
Cc1noc(C)c1NC(=O)N(C)C[C@@H]1Oc2c(NS(=O)(=O)c3ccc(Cl)cc3)cccc2C(=O)N([C@H](C)CO)C[C@H]1C,4,-3,.,8,.,.
COc1ccc(-c2[nH]ncc2-c2ccc3c(c2)OCCO3)c(O)c1,.,.,92*,.,10,-4
CN(C)c1ccc(-c2nc3cnccn3c2Nc2ccc3c(c2)OCCO3)cc1,4,0,98*,-7,-7,-8
Cn1cnc(S(=O)(=O)N[C@H]2C=C[C@@H](CC(=O)NCC3CC3)O[C@H]2CO)c1,-21,-2,.,-3,.,.
COc1cc2nc(-c3cccs3)oc(=O)c2cc1OC,4,.,-8,0,10,27*
O=S(=O)(Nc1ccc(O)c2ccccc12)c1cccs1,18,-2,99*,-3,12,2
c1ccc(NCc2ccncc2)cc1,6,-3,4,-6,7,0
O=C(Nc1cccc(Cl)c1N1CCOCC1)c1cccs1,-2,-2,91*,8,-5,7
CCOC(=O)c1[nH]c2ccc(C)cc2c1N,15,-4,62,.,-4,-6
NC(=S)N/N=C/c1cccc(O)c1O,.,.,98*,5,7,0
SMILES,ARNT-TACC3 inh,PglD inh,ALR inh,ERp5 block,PDI turbidity,NRP1-CendR mod
C[C@H]1CN([C@@H](C)CO)C(=O)c2cccc(NC(=O)Nc3ccc(C(F)(F)F)cc3)c2O[C@H]1CN(C)C(=O)Nc1cccc2ccccc12,3,1,.,2,.,.
Cc1cc(C)cc(NC(=O)CSc2nc3c(c(=O)n2C)SC(C)C3)c1 (stereo unspecified),-9,.,97*,8,6,-2
C[C@@H]1CN([C@H](C)CO)C(=O)c2cc(N(C)C)ccc2O[C@@H](C)CCCCO[C@@H]1CN(C)C(=O)CCC(F)(F)F,6,4,.,-7,.,.
CCC1CCC2(CC1)NC(=O)N(CC(=O)NCc1ccc(Cl)cc1)C2=O (stereo unspecified),-3,2,1,1,2,0
Cc1cnc(=O)[nH]c1SCc1ccc([N+](=O)[O-])cc1,3,-1,99*,-2,-8,3
C[C@H](NC(=O)C[C@@H]1CC[C@H](NC(=O)C2CCOCC2)[C@@H](CO)O1)c1ccccc1,-4,0,.,3,.,.
O=C(NC12CC3CC(CC(C3)C1)C2)c1ccc(-c2ccccc2Cl)o1,+,-6,.,.,2,8
CCCc1cn(CC[C@@H]2CC[C@H](NC(=O)C3CCCCC3)[C@@H](CO)O2)nn1,13,0,.,-2,.,.
c1ccc(CNc2ncnc3sc4c(c23)CCCC4)nc1,4,.,96*,-1,3,2
O=C(CCC(=O)Nc1ccc(F)cc1)N/N=C/c1ccc(O)cc1,21,0,99*,-1,1,3
O=C(CN1CCN(S(=O)(=O)c2ccc(Br)cc2)CC1)c1ccc(O)c(O)c1,7,-2,96*,2,3,-42
CN(C)C(=O)c1cccc(-c2ccc([C@@H]3[C@@H](C#N)N(C(=O)C4CCCCC4)[C@@H]3CO)cc2)c1,-6,0,.,-1,.,.
CCCS(=O)(=O)N1CCN=C1SCc1cccnc1,-2,.,99*,-3,-2,-5
CCC(=O)Nc1ccc2c(c1)C(=O)N(C)C[C@@H](OC)[C@H](C)CN(Cc1ccccc1)[C@@H](C)CO2,-9,0,.,-3,.,.
COc1ccc(/C=N/NC(=O)C(C)n2nnc3ccccc32)cc1OC (stereo unspecified),23,5,31,.,12,11
O=C(C1CC1)N1CCN(c2ccc(O)cc2)CC1,0,-4,99*,5,8,5
C[C@@H]1CN([C@@H](C)CO)C(=O)CCCn2nncc2CO[C@H]1CN(C)S(=O)(=O)c1ccc(Oc2ccccc2)cc1,14,8,.,-3,1,0
CCC(=O)Nc1sc2c(c1C(N)=O)CCC2,7,.,43,.,-3,9
CC1(OC(=O)CCc2ccccc2)C(=O)C=C2C=C(c3ccc(C#N)cc3)N(C3CCCC3)C=C2C1=O (stereo unspecified),1,-6,-18,1,-4,30*
Clc1ccc2nc(SCc3nnc(-c4ccccc4)o3)[nH]c2c1,0,1,-8,.,-3,-2
CCCc1nnc(NC(=O)c2cc3ccccc3oc2=O)s1,-7,2,-17,.,4,26*
CCOc1cc(CNc2ncc(-c3ccc(OC)cc3)n2C)ccc1O,2,0,78*,.,3,-8
